Test results: PubChem BioAssay (NCI)
The panel holds about 83,000 compounds, 20% with a hit somewhere; the sample as a whole holds those more often.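 Single-concentration screen, 48 h exposure, 96-well plates. Endpoint: percent growth. Below 10 = active.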 Values without a mark were called inactive. The source made the active and inactive calls.

Tested on: BT-549 breast
Experiment: NCI-60 one-dose screen, 48 h (100 = growth as untreated, 0 = no growth, -100 = all killed)
Settings: 10 µM
Method: Growth inhibition of the BT-549 human tumor cell line is measured as a screen for anti-cancer activity. Cells are grown in 96 well plates and exposed to the test compound for 48 hours. Compounds are tested at a single concentration, which is 10^-5 M for most compounds. The reported endpoint is percent growth (GI% or GIPRCNT), where numbers from 0 - 100% represent growth inhibition, and numbers from -100% - 0 represent cell death. For example, a value of 40 represents 60% growth inhibition. A value of 0 means no net growth occurred over the course of the experiment. A value of -40 indicates 40% of cells at the beginning of the experiment died by the end of the experiment. A value of -100 means all cells are dead at the end of the experiment.
NCI-60 Human Tumor Cell Lines Screen was performed using the standard one-dose NCI protocol, which is described in more detail at https://dtp.cancer.gov/discovery_development/nci-60/default.htm.
Compounds with GIPRCNT values below 10 were considered active. Activity score was based on GIPRCNT using the following formula: […]
Score is 0 for GIPRCNT values of 100 or above, 50 for GIPRCNT values of 0, and 100 for GIPRCNT values of -100.

Q: Which growth does the source give for Nc1cccc(CC(=O)Nc2ccc(S(=O)(=O)F)cc2)c1 here?
A: 97%

Q: O=C(CCc1ccco1)NC1CCN(CC2(c3ccc(Cl)cc3)CCC2)CC1 was tested. Which growth did it give?
A: 12.4%

Q: With O=C(O)CC(Br)C(=O)CBr (stereo not given) as the compound, how does the growth read?
A: 98.2%

Q: O=C(CF)N(O)c1ccc(/C=C/c2ccccc2)cc1 was tested. Which growth did it give?
A: 44.9%

Q: With CCCCNCCc1ccccn1 as the compound, how does the growth read?
A: 98.2%

Q: With CC(=O)O[C@H]1CCC2(C)C(=CCC3C2CCC2(C)/C(=N/OC(=O)c4ccc(N(CCCl)CCCl)cc4)CCC32)C1 (stereo not given in full) as the compound, how does the growth read?
A: 51.4%

Q: With O=C1NC(=O)C(Cc2ccccc2)(Cc2ccccc2)C(=O)N1 as the compound, how does the growth read?
A: 118%

Q: For Oc1ccc2c3c1O[C@H]1c4[nH]c5ccccc5c4C[C@@]4(O)C(C2)N(CC2CC2)CC[C@]314, which growth is on record?
A: 97.4%

Q: Oc1c(Br)cc(Br)cc1Br.[Cu+2] was tested. Which growth did it give?
A: 122%

Q: Which growth does the source give for O=[N+]([O-])c1ccccc1N1CCNCC1 here?
A: 111%

Q: How did the growth turn out when CCOc1cc(/C=N\Nc2nnc(C)n2N)c(C)cc1N(CCCl)CCCl was run?
A: 17%

Q: NC(=O)C(Cl)Cl was tested. Which growth did it give?
A: 111%

Q: With CC1(C)CC2(CC(C)(C)c3cc(O)c(O)cc32)c2cc(O)c(O)cc21 as the compound, how does the growth read?
A: 111%

Q: Which growth does the source give for CCCCOC(=O)c1ccccc1C(=O)O.CCCCOC(=O)c1ccccc1C(=O)O.[Cu+2] here?
A: 105%

Q: How did the growth turn out when ClCCN(CCCl)c1ccc(C=NCCc2c[nH]c3ccccc23)cc1 was run?
A: 81.9%

Q: For ClCCN(CCCl)c1nc(Cl)c(C2CC(c3ccc(Cl)cc3)=NN2c2cc(Cl)cc(Cl)c2)s1 (stereo not given), which growth is on record?
A: 103%

Q: With CC[CH2][Pb]([CH2]CC)([CH2]CC)[O]C(=O)C(F)(F)F as the compound, how does the growth read?
A: -95.3% (active)

Q: Which growth does the source give for O=C1NC(=O)C(CN2C(=O)C3(c4ccccc42)[C@H](Cl)C(=O)N3c2ccccc2)C(=O)N1 (stereo not given in full) here?
A: 72.3%

Q: O=C(O)CNC(=O)c1ccccc1 was tested. Which growth did it give?
A: 97.5%

Q: With O=C(CCCN1CCC2(CC1)C(=O)NCN2c1ccc(F)cc1)c1ccc(F)cc1 as the compound, how does the growth read?
A: 97.3%

Q: CCOC(=O)/C=C(\C)Nc1ccc(N/C(C)=C/C(=O)OCC)c2c1Oc1ccccc1O2 was tested. Which growth did it give?
A: 102%

Q: For COc1ccccc1N1CCN(CCc2c[nH]c3cc4c(cc23)OCO4)CC1, which growth is on record?
A: 84.2%

Q: How did the growth turn out when CCC(/C=C(C)/C=C/C(=O)c1c(O)c(-c2ccc(O)cc2)c[nH]c1=O)CO (stereo not given) was run?
A: 78.8%

Q: COC(=O)C(=[N+]=[N-])C(=O)OC was tested. Which growth did it give?
A: 103%

Q: With CC1(C)N=C(N)N=C(N)N1c1cccc(C(=O)Nc2cccc(S(=O)(=O)F)c2)c1 as the compound, how does the growth read?
A: 107%

Q: O=[N+]([O-])c1cc([N+](=O)[O-])c(Cl)c(Cl)c1Cl was tested. Which growth did it give?
A: 49.8%

Q: How did the growth turn out when CC1(C)N=C(N)N=C(N)N1c1ccc(OCCCCNC(=O)Nc2cccc(S(=O)(=O)F)c2)c(Cl)c1 was run?
A: 66.4%

Q: How did the growth turn out when COc1cc(NCCCCCN=C(N)N)c2ncccc2c1 was run?
A: 38.7%

Q: COc1cc(C2CC(=O)Nc3nc(N)[se]c32)c(OC)c2c1OCO2 (stereo not given) was tested. Which growth did it give?
A: 101%

Q: For O=[N+]([O-])c1ccc2cnn(CSP(=S)(c3ccccc3)c3ccccc3)c2c1, which growth is on record?
A: 69.7%

Q: Which growth does the source give for CCC(CO)NC1CCCCC1 (stereo not given) here?
A: 108%

Q: How did the growth turn out when OC1(c2ccc(Cl)cc2Cl)c2ccccc2C2=NCCN21 (stereo not given) was run?
A: 93.5%

Q: How did the growth turn out when C/C(=C\c1cc(C(F)(F)F)n(-c2ccc(N)cc2)n1)[C@@H]1C[C@@H]2O[C@]2(C)CCC[C@H](C)[C@H](O)[C@@H](C)C(=O)C(C)(C)[C@@H](O)CC(=O)O1 was run?
A: -2.85% (active)

Q: For c1ccc(CCN2CCCCC2Cc2ccccc2)cc1 (stereo not given), which growth is on record?
A: 111%

Q: How did the growth turn out when COc1cc[c]([Hg][Cl])cc1 was run?
A: 45.5%

Q: With CNC(=O)O/N=C(/C)c1ccc(Cl)cc1 as the compound, how does the growth read?
A: 91.1%

Q: Which growth does the source give for COc1cc(C2CC(=O)Nc3nc(N)[se]c32)cc(OC)c1OC (stereo not given) here?
A: 130%

Q: Which growth does the source give for C[As](=O)(O)c1ccc(C(=O)O)cc1 here?
A: 117%

Q: With COc1ccc(CN2CCN(Cc3ccccc3)CC2)c(O)c1 as the compound, how does the growth read?
A: 92%

Q: Which growth does the source give for NS(=O)(=O)c1nc[nH]c1[N+](=O)[O-] here?
A: 96.7%
